Inhibition data for 103 molecules are collected here from PubChem BioAssay AID1259343 (VanderVen Lab, College of Veterinary Medicine, Cornell …, 2017).

Broadly, the inhibition is the change of the read-out against control, counted positive when it falls.

In all, about 6,200 compounds went through this assay and about 2,900 (47%) were called active. No stated cut-off is given here; in the data, active means inhibition above about 50%; inactive means the rest. The set was probably picked from earlier hits. The list shows a part of the results.

The experiment is described as follows: Mycobacterium tuberculosis growth inhibition, primary screen (AID 1259343). Conditions: inhibition: at 10 µM, stronger effect = higher value; outcome: 10 uM.
With `C=C(C)COc1ccc2c(=O)c(-c3ccccc3)c(C)oc2c1`, the inhibition is 51.9% (active).

For the molecule `O=C1/C(=C/c2cccs2)C(c2cccs2)Oc2ccccc21` (stereo not drawn), the inhibition is 33% (inactive). `CCCC[P+](CCCC)(CCCC)Cc1ccc(NC(=O)[C@@H](Cc2ccc3ccccc3c2)NC(=NC2CCCCC2)NC2CCCCC2)cc1`: the inhibition was 95.8% (active). Regarding `Cc1ccc(CSc2nc(CC(=O)NCc3cccs3)cs2)cc1`, the inhibition is 60.2% (active). The result for `N#Cc1ccc(Nc2ccc(N3CCCC3)c(F)c2)nc1` reads 48.8% (inactive); that for `C=C(C)CSc1nnc2c(n1)[nH]c1ccccc12`, 61.6% (active); that for `O=C(Nc1ccc(Oc2ccccc2)nc1)C1CCN(Cc2cccc3nonc23)CC1`, “inactive”. The same measure for `N#CSc1ccc(N)c(Cl)c1`: 94.6% (active); for `COc1ccc(CC(=O)Nc2cc(C)nn2-c2nc3c(c(=O)[nH]2)CCC3)cc1OC`: 101% (active); for `O=C(NCc1cccnc1-n1cccn1)C1CCCN(Cc2cccnc2)C1` (stereo not drawn): -13.9% (inactive). For `COCc1ccc(C(=O)NC2C3CC4CC(C3)CC2C4)cc1` (stereo not drawn), the inhibition is 75.8% (active). As to `COc1ccc(NC(=O)N2CCCC(C(=O)c3sccc3C)C2)cc1OC` (stereo not drawn), the inhibition was 23.7% (inactive).

`CC(C)(C)c1cc(=O)n2[nH]cc(-c3ccc(Cl)cc3)c2n1`: the inhibition was 32.1% (inactive).

With `CCN1CCN(Cc2ccc(-c3cc4c(N[C@H](C)c5ccccc5)ncnc4[nH]3)cc2)CC1`, the inhibition is 16.6% (inactive). Consider `Cc1nn(-c2ccc(C(F)(F)F)cc2)c(C)c1[C@@H]1C=C[C@@H](NCc2ccc(N(C)C)cc2)C1`, for which the inhibition was 78.3% (active).

`C=CCSc1nnc(COc2ccccc2)o1`: the inhibition was 95.2% (active).

Turning to `COc1cc(/C=C/c2ncc(C(=O)O)s2)cc(Cl)c1OC`, the inhibition was 80.2% (active). On to `S=c1[nH]nc(SCc2c(Cl)cccc2Cl)s1`, for which the inhibition was 23.4% (inactive). The same measure for `NC(=S)NN=Cc1ccc(C2C=CCC2)s1` (stereo not drawn): 84.9% (active); for `Cc1cccc(C(=O)NCCn2ncccc2=O)c1`: 97.8% (active). Take `Cn1nnc2c(=O)n(Cc3ccc(C(F)(F)F)cc3)cnc21`: the inhibition is 45.7% (inactive). The result for `O=C(NCc1ccccc1)c1c(O)nc2sccn2c1=O` reads 63.3% (active); that for `O=C(O)c1cnc(Nc2ccc(F)c(F)c2)c(Cl)c1`, 30.5% (inactive). The same measure for `Cc1cc(C(C)(C)C)cc(C)c1CCNS(=O)(=O)N(C)C`: 27.1% (inactive); for `Cc1cccc(C2(O)CCN(C(=O)CCc3ccccc3)CC2)c1C`: 75.2% (active).

As for `CCOc1ccc2c(c1)C=C(C(=O)NCc1ccco1)CO2`, the inhibition is -9.65% (inactive).

Consider `NCCc1cccc(OCCCc2ccccc2)c1`, for which the inhibition was 57.2% (active). For `Clc1ccc2nnc(-c3ccc(Br)cc3)n2n1`, the inhibition is 68.1% (active). Regarding `Cc1cc(C(=O)N2CCC(C(=O)Nc3ccc(Oc4ccccc4F)cc3)CC2)c(C)o1`, the inhibition entry is “inactive”. On to `Brc1cc2c(cc1Cn1nnc(-c3cccs3)n1)OCO2`, for which the inhibition was -19.9% (inactive). Turning to `O=C(Nc1ccc(Oc2ccccc2F)cc1)C1CCN(C(=O)C2CCCCO2)CC1` (stereo not drawn), the inhibition is 88.7% (active). The result for `Cc1cccc(C(=O)Nc2cc(-c3cccs3)nn2-c2nc(C(C)C)cc(=O)[nH]2)c1` reads -9.66% (inactive); that for `Clc1ccc(Cc2noc(-c3cccs3)n2)c(Cl)c1`, 84.3% (active); that for `COC(=O)c1cccc(NC(=O)N2CCN(CCCOC(c3ccc(Cl)cc3)c3ccc(Cl)cc3)CC2)c1`, 13.4% (inactive). `Nc1cc(S(=O)(=O)Nc2ccc(Br)cc2)ccc1Cl`: the inhibition was 30% (inactive).

In the case of `Cc1c(/C=C/c2ccc(Br)cc2F)n[nH]c(=O)c1C#N`, the inhibition was 67% (active). As to `CCCCc1ccc(-c2csc(NC(=O)C3(C)CCOCC3)n2)cc1`, the inhibition was 43.9% (inactive). The same measure for `CCOC(=O)C1CSC(Cc2ccc(OCc3ccc([N+](=O)[O-])cc3)cc2)N1` (stereo not drawn): 66% (active); for `Cc1csc2nc(CNc3ccc(NC(=O)C4CC4)cc3C(F)(F)F)cc(=O)n12`: 10.5% (inactive). On to `CC(C)(CNC(=O)CCc1ccco1)c1ccc(Br)cc1`, for which the inhibition was 11.2% (inactive).

For `C=CCOc1ccc(C=C2N=C(c3ccccc3I)OC2=O)cc1OC`, the inhibition was -4.12% (inactive). Regarding `C/C=C/c1cc(C(=O)Nc2nc(C)cs2)cc(OC)c1OC`, the inhibition was 57.2% (active).

As for `O=C(Nc1ccc(-c2ccco2)cc1)C1CCCN(Cc2coc3ccccc3c2=O)C1` (stereo not drawn), the inhibition is 31.3% (inactive).

For the molecule `CNc1ccc(-c2ccc(CC#N)cc2)cn1`, the inhibition is 38.5% (inactive). The same measure for `Cc1cc(C)cc(C(=O)C=C2NC(=O)CS2)c1`: -74.8% (inactive).

With `Cc1ccc(CSc2nc(CC(=O)NCc3ccco3)cs2)cc1`, the inhibition is 90.2% (active).

`O=C1c2ccccc2C(=O)N1CCCCNc1ccc(F)cc1F`: the inhibition was 49.6% (inactive). As for `O=C(NCC1CCCc2ccccc21)c1ccccn1` (stereo not drawn), the inhibition was 3.26% (inactive).

Turning to `CCN(CC)c1n[nH]c(-c2cccc(Cl)c2)n1`, the inhibition is -6.42% (inactive).

Turning to `CC(C)Oc1ccc(Nc2nccc3[nH]c(-c4ccccc4)cc23)cc1`, the inhibition is 92.6% (active). The result for `Cc1ccc(-n2cc(O)nn2)cc1` reads 94% (active); that for `Nc1ccc2oc(-c3cc(F)c(F)cc3Cl)nc2c1`, -28% (inactive); that for `Cc1ccc(C(=O)OCc2cc(C)on2)c(O)c1`, -29.5% (inactive). For `OCCn1c(CSc2nc3ccccc3o2)nc2ccc(Cl)cc21`, the inhibition was -42.1% (inactive). In the case of `Cc1cccc(-n2cc(CNCC3CCCO3)c(-c3cccc(F)c3)n2)c1` (stereo not drawn), the inhibition entry is “inactive”. The result for `CN=c1scc(-c2ccc(OC(F)F)cc2)n1N=Cc1cccc(O)c1O` reads 98.9% (active). The result for `COCc1cccc(C(=O)Nc2nc(C3CC3)cs2)c1` reads 5.98% (inactive); that for `Nc1c(S(=O)(=O)c2ccccc2)c2nc3ccccc3nc2n1-c1cccc(S(N)(=O)=O)c1`, 19.5% (inactive); that for `CC(C)(C)c1ccc(-c2nnc(SCC(N)=O)o2)cc1`, 98.8% (active). Take `Fc1ccc(N=c2scc(-c3ccc(OC(F)F)cc3)n2C2CC2)cc1`: the inhibition was 53.9% (active). The result for `c1cc2c(cc1Oc1nc(CN3CCOCC3)nc3sc4c(c13)CCC4)CCC2` reads 22.2% (inactive); that for `Cc1nnc(N2C(=O)C(=O)C(=C(O)c3ccc(OC(C)C)cc3)C2c2ccc([N+](=O)[O-])cc2)s1` (stereo not drawn), 35.4% (inactive); that for `CC(c1cccs1)N(C)C(=O)COc1ccc(F)cc1` (stereo not drawn), 59.8% (active). The result for `CC(C)Oc1ccc(NC(=O)c2cc(Br)cn2C)cc1` reads 23% (inactive); that for `CCCCCCNC(=O)Nc1ccc(S(=O)(=O)Nc2ccc(CCNC[C@H](O)COc3ccc(O)cc3)cc2)cc1`, 18.9% (inactive); that for `CC(C)n1c(CCC(=O)O)ccc1-c1ccc(Br)cc1`, 50.3% (active). The same measure for `CCCc1cc(=O)[nH]c(-n2nc(C)cc2NC(=O)C23CC4CC(CC(C4)C2)C3)n1`: 100% (active); for `CCCc1cc(=O)[nH]c(-n2nc(C)cc2NC(=O)/C=C/c2ccc(OC)c(OC)c2)n1`: 102% (active); for `O=C(Nc1ccc(OCc2ccco2)c(Cl)c1)N1CCOCC1`: 79% (active). `Cc1cc(=O)[nH]c(-n2nc(C3CC3)cc2NC(=O)c2ccc(F)c(F)c2)n1`: the inhibition was 99.9% (active). As for `N#CC(=Cc1ccc([N+](=O)[O-])o1)c1nc(C2CC2)cs1`, the inhibition was -16.5% (inactive).

In the case of `O=C(NNc1c(Cl)cc(Cl)cc1Cl)C1CCC1`, the inhibition is 47.8% (inactive).

As for `CCCCn1nc(C)c(C(=O)Nc2cc(C)ccc2F)c1Cl`, the inhibition was 60.1% (active). The result for `CCNC(=S)NN=C(C)c1ccc(Cl)s1` reads -2.97% (inactive); that for `CCC(C)C(=O)Nc1nc(-c2ccc(OC)c(F)c2)cs1` (stereo not drawn), 0.73% (inactive). The same measure for `NC(=NS(=O)(=O)c1ccc(Cl)cc1)c1ccc(Cl)cc1`: 15.6% (inactive). Regarding `COC(=O)c1sccc1NS(=O)(=O)c1cc(Cl)cc(Cl)c1`, the inhibition was 7.22% (inactive). `COc1ccc(CC(N)c2csc(Nc3cc(Oc4ccccc4)ncn3)n2)cc1` (stereo not drawn): the inhibition was 56.6% (active). The result for `CCCCOC(=O)c1ccc(Nc2ncnc3c2nnn3C)cc1` reads 9.62% (inactive); that for `CNc1cnc(-c2ccc(O)cc2C)cn1`, 9.26% (inactive); that for `Nc1nc(COc2ccc(Cl)cc2Cl)cs1`, 87.6% (active). Take `Cc1cc(NC(=O)C2c3ccccc3Oc3ccccc32)n(-c2nc3c(c(=O)[nH]2)CCC3)n1`: the inhibition is -27.3% (inactive).

As to `O=C(Nc1nc2ccc3ccccc3c2s1)c1ccccc1`, the inhibition was 61.4% (active).

Consider `COc1ccccc1C=NNC(=O)c1cc(C23CC4CC(CC(C4)C2)C3)[nH]n1`, for which the inhibition was 99.6% (active).

Regarding `CS(=O)(=O)NCc1ccc(Oc2ccccc2F)c(F)c1`, the inhibition was 1.57% (inactive). The result for `Cc1cc(C(=O)NCCc2ccc(Cl)cc2)c(C)o1` reads 88.2% (active); that for `Cc1ccccc1-c1cnc(C(O)c2ccc(C(C)(C)C)cc2)[nH]1` (stereo not drawn), 49.1% (inactive); that for `Cc1cc(=O)[nH]c(-n2nc(-c3cccs3)cc2NC(=O)CC(C)(C)C)n1`, -0.63% (inactive). The same measure for `Cc1cc(NC(=O)C(C)Oc2ccccc2)n(-c2nc3c(c(=O)[nH]2)CCC3)n1` (stereo not drawn): 100% (active); for `O=c1ccc(-c2ccc(Cl)cc2)nn1Cc1ccccc1F`: 70.5% (active); for `Cc1ccc(CSc2ncnc3c2nnn3Cc2ccccc2)cc1`: -28.1% (inactive). As to `Cc1cccc(OC2CN(c3nc(-c4ccccn4)nc4c3CCNC4)C2)c1`, the inhibition is 26.7% (inactive). With `CCCn1cc(SCC(=O)N2CCc3ccccc32)c2ccccc21`, the inhibition was 16.9% (inactive). The result for `NC(=S)Nc1nc2ccccc2s1` reads 89.5% (active); that for `Cc1ccccc1-c1nnn(Cc2cc(=O)n3c(C)cccc3n2)n1`, 32.9% (inactive).

Take `NC(=O)COc1cccc(CN2CCCSc3ccccc32)c1`: the inhibition is 35.4% (inactive). For `CCOc1cc(C=CC(=O)c2ccc(Cl)cc2)ccc1O`, the inhibition was 54% (active). Regarding `C=C1C2CC[C@@]3(C)[C@H](c4ccoc4)OC(=O)C[C@]13O[C@H]1CC(O)C(C)(C)C(CC(=O)OC)[C@@]21C` (stereo partly drawn), the inhibition is 79.9% (active). The result for `O=C(NCC1COc2ccccc2O1)N1CCN(c2ccc(F)cc2)CC1` (stereo not drawn) reads 26.7% (inactive); that for `Cc1cccc(C)c1OC1CN(C(=O)C(=O)c2ccco2)C1`, 45.6% (inactive).

`C=C(C)CN(C)C(=O)c1coc(COc2ccc3c(c2)OCO3)n1`: the inhibition is 26.6% (inactive). The result for `CCc1ccc(C(O)c2ncc(-c3cccc(C)c3)[nH]2)cc1` (stereo not drawn) reads 56.7% (active); that for `O=C(Nc1ncc(Cl)s1)C1CC1c1ccco1` (stereo not drawn), 86.5% (active).
